# Laboratory results taken from PubChem BioAssay.
# For some of these results: Results with a measured potency or affinity are listed apart. Calls of active or inactive are those of the source.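 Rule for the calls, unless noted: active = at least 20% inhibition of 6-phosphogluconate dehydrogenase activity; inactive = the rest.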
# Key:
# [1] = molecular target: 6-phosphogluconate dehydrogenase, decarboxylating (Homo sapiens) (UniProt P52209); assay: 6PGD enzyme inhibitors, primary screen, biochemical, human, recombinant enzyme, NADPH absorbance (AID 1159550); details: recombinant 6PGD, NADPH absorbance 341 nm; at 10 µM; stronger effect = higher value
# [2] = molecular target: Mitogen-activated protein kinase 7 (Homo sapiens) (UniProt Q13164); assay: ERK5 transactivation activators in reporter cells, primary screen, cell-based, HTS (AID 1508626;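 active = luciferase signal above three times the same-plate solvent-only control wells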;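 note: luciferase driven by Gal4-ERK5 fusion binding five Gal4 sites before minimal TATA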); details: HeLa Gal4-ERK5 transactivation, 18 h, at 5 µM, stronger effect = higher value
# [3] = polyglutamine-triggered caspase-3 activation inhibitors, cell-based (AID 1583); details: polyglutamine-induced caspase-3 activation, cell assay; stronger effect = higher value;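 tested at 10 µM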
# [4] = suppressors of polyQ aggregation in yeast, 75Q-TubU reporter (AID 1593); details: Yeast 75Q polyglutamine aggregation reporter
# [5] = rescue of polyQ-huntingtin neuronal dysfunction in worms, whole organism, C. elegans mechanosensory neurons, N-terminal huntingtin (AID 1599); details: touch response, stronger effect = higher value
# [6] = inhibitors of mitochondrial cytochrome c release, biochemical, purified mitochondria (AID 1603); details: stronger effect = lower value;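 note: mouse liver mitochondria challenged with calcium chloride; signal normalized to the plate average as 100%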
# [7] = inhibitors of polyQ protein aggregation (AID 1604); details: polyglutamine-induced protein aggregation inhibition assay; stronger effect = higher value; tested at 2.5 µM
# [8] = enhancers of glutamate uptake in motor neurons, MN-1 cell line (AID 1612); details: MN-1 motor neuron cells, stronger effect = higher value;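 note: tested at 1 µM final; 0% = mean of DMSO vehicle wells on each plate; positive means more glutamate uptake than control and negative means less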
# [9] = reducers of polyQ inclusions in PC12 cells, cell-based, NGF-treated PC12, GFPQ80 (AID 1614); details: PC12 NGF-treated GFP-polyQ80 inclusion reduction;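 note: lower means fewer inclusions and 0 means no inclusions at all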
# [10] = suppressors of polyglutamine aggregation in yeast, 75Q-TubH (AID 1616); details: S. cerevisiae 75Q-TubH polyglutamine aggregation suppression; stronger effect = higher value
# [11] = liver-stage malaria parasite growth inhibition, primary screen, cell-based, HepG2, luciferase luminescence, HepG2 viability (AID 624349; in the data active = parasite load remaining mostly below about 12%, no sharp cut-off; inactive = mostly above about 10%;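 note: 100% = mean of DMSO negative control wells on the same plate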); details: P. berghei liver stage in HepG2, luciferase luminescence, concentration not given here; parasite load remaining: stronger effect = lower value; viability: measured here: HepG2 viability without parasites
# Sequence of Mitogen-activated protein kinase 7 (Homo sapiens) (Q13164 whole entry, looked up, the tested form may be a part): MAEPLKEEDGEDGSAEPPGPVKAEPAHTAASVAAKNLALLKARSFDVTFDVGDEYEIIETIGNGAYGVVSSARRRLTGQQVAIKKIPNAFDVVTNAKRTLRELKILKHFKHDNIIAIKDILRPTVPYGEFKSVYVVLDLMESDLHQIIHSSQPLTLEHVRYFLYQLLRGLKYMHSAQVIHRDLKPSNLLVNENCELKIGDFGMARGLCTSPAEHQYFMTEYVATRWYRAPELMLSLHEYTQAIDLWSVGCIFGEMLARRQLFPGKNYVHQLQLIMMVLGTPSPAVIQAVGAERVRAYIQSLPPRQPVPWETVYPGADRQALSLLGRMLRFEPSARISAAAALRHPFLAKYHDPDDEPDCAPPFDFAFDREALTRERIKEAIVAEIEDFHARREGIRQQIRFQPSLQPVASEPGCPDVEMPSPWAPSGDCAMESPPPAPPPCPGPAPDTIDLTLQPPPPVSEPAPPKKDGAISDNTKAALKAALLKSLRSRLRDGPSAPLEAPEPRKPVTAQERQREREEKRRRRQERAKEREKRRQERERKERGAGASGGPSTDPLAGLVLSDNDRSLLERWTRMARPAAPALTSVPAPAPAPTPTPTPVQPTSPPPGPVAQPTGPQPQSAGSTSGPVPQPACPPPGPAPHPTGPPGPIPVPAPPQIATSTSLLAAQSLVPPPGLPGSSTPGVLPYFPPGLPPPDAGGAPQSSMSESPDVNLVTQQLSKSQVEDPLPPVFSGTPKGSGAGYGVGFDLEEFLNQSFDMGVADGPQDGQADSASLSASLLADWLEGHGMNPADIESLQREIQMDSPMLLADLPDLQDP
# Sequence of 6-phosphogluconate dehydrogenase, decarboxylating (Homo sapiens) (P52209 whole entry, looked up, the tested form may be a part): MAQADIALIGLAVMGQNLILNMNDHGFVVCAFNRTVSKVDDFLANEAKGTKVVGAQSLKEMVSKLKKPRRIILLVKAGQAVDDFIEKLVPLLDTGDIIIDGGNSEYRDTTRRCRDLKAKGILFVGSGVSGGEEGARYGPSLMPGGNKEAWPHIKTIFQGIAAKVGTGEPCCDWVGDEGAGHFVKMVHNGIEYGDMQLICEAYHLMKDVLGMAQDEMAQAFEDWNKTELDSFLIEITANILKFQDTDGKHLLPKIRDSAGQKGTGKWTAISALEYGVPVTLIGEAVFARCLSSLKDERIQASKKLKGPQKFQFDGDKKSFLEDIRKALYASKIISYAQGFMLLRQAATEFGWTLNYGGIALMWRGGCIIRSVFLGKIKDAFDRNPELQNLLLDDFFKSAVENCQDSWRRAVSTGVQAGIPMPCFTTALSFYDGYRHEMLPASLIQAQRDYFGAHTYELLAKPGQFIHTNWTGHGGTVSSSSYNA
smiles,measurement,setting,value
CC(=O)OC1CC2C(C)(C)C(=O)CCC2(C)C2CCC3(C)C(c4ccoc4)OC(=O)C4OC43C12C (stereo not drawn),inhibition,[1],11.7% (inactive)
same,luciferase signal,[2],20 AU (inactive)
COC1[C@H](O)[C@@H](O)C(O)[C@H](O)[C@H]1O (stereo partly drawn),inhibition,[1],-7.09% (inactive)
same,luciferase signal,[2],136 AU (inactive)
COc1cccc2c1CCC1=CC(=O)CC[C@@]12C,inhibition,[1],-1.6% (inactive)
same,luciferase signal,[2],40 AU (inactive)
C[C@@H]1CC[C@@]2(OC1)O[C@H]1C[C@H]3[C@@H]4CC[C@H]5C[C@@H](O)CC[C@]5(C)[C@H]4CC[C@]3(C)[C@H]1[C@@H]2C,inhibition,[1],-2.45% (inactive)
same,luciferase signal,[2],36 AU (inactive)
CC(=O)OCC1(O)CC23CCC4c5ccoc5CCC4(C)C2CCC1C3 (stereo not drawn),inhibition,[1],4.27% (inactive)
same,luciferase signal,[2],24 AU (inactive)
CC(=O)O[C@H]1CC[C@@]2(C)C(=CC=C3[C@@H]4CC[C@H]([C@H](C)/C=C/[C@H](C)C(C)C)[C@@]4(C)CC[C@@H]32)C1,inhibition,[1],14.6% (inactive)
same,luciferase signal,[2],72 AU (inactive)
COc1cc(OC)c2c(=O)c(-c3ccccc3)coc2c1,inhibition,[1],10.4% (inactive)
same,luciferase signal,[2],68 AU (inactive)
O=C1CC[C@]23/C=C\C(=O)NCCCCNCCCNC(=O)/C=C\c4ccc(c2c4)O[C@@H]3C1,inhibition,[1],-0.518% (inactive)
same,luciferase signal,[2],36 AU (inactive)
COC(=O)C[C@H]1C2(C)CC34OC5(C)O[C@@]6([C@H](OC)C(OC(=O)C(C)C)[C@]7(C)C(/C(=C(/OC)C(C)C)C(=O)O[C@H]7c7ccoc7)[C@@]6(O5)[C@H](OC)[C@@]3(OC)C2OC(C)=O)[C@]14C (stereo partly drawn),inhibition,[1],-3.86% (inactive)
same,luciferase signal,[2],20 AU (inactive)
O=C(O)c1cc(O)c2c(c1)C(=O)c1cc(O)cc(O)c1C2=O,inhibition,[1],6.18% (inactive)
same,luciferase signal,[2],76 AU (inactive)
CC(C)C1=CC2=CC[C@@H]3[C@](C)(CCC[C@@]3(C)C(=O)O)[C@H]2CC1,inhibition,[1],-6.38% (inactive)
same,luciferase signal,[2],44 AU (inactive)
COc1cc(OC)c2c(=O)c(OC)c(-c3ccc(OC)c(OC)c3)oc2c1,inhibition,[1],1.73% (inactive)
same,luciferase signal,[2],68 AU (inactive)
CC1(C)C[C@@H]2C(=O)CC[C@H]3O[C@]3(C)CC[C@H]21,inhibition,[1],14.4% (inactive)
same,luciferase signal,[2],44 AU (inactive)
O=C(NCO)c1cccnc1,inhibition,[1],-8.21% (inactive)
same,luciferase signal,[2],68 AU (inactive)
CC(=O)/C=C\[C@@H]1[C@@]2(C)CCCC(C)(C)C2CC[C@@]1(C)O (stereo partly drawn),inhibition,[1],14.1% (inactive)
same,luciferase signal,[2],348 AU (active)
O=C1C=C(O)c2ccccc2C1=O,inhibition,[1],5.16% (inactive)
same,luciferase signal,[2],44 AU (inactive)
O=C(O)/C=C(/CC(=O)O)C(=O)O,inhibition,[1],8.82% (inactive)
same,luciferase signal,[2],60 AU (inactive)
CC1C2[C@]3(CC[C@H]1C)CCC1(C)[C@@]2(C=CC2[C@@]4(C)CCC(=O)C(C)(C)C4CC[C@]21C)OC3=O (stereo partly drawn),inhibition,[1],17.9% (inactive)
same,luciferase signal,[2],100 AU (inactive)
C=C(C)CCCC(C)CCOC(C)=O (stereo not drawn),inhibition,[1],8.09% (inactive)
same,luciferase signal,[2],68 AU (inactive)
NC(=O)NCCC[C@H](N)C(=O)O,inhibition,[1],15.5% (inactive)
same,luciferase signal,[2],72 AU (inactive)
CCC(C)C(=O)OC1[C@@H]2CC3=C4CC(=O)O[C@@H](c5ccoc5)[C@]4(C)CCC3[C@@](C)(C2=O)[C@@H](CC(=O)OC)C1(C)C (stereo partly drawn),inhibition,[1],6.33% (inactive)
same,luciferase signal,[2],116 AU (inactive)
COC(=O)C[C@H]1C2(C)CC34OC5(C)O[C@@]6([C@H](OC(C)=O)C(OC(C)=O)[C@]7(C)C(/C(=C(/O)C(C)C)C(=O)O[C@H]7c7ccoc7)[C@@]6(O5)[C@H](OC(C)=O)[C@@]3(O)C2OC(=O)C(C)C)[C@]14C (stereo partly drawn),inhibition,[1],-3.02% (inactive)
same,luciferase signal,[2],24 AU (inactive)
COC(=O)[C@]1(C)CCC[C@]2(C)c3ccc(C(C)C)cc3C(=O)CC12 (stereo partly drawn),inhibition,[1],13.7% (inactive)
same,luciferase signal,[2],32 AU (inactive)
CC(=O)NC(Cc1c[nH]c2ccccc12)C(=O)O (stereo not drawn),inhibition,[1],-6.76% (inactive)
same,luciferase signal,[2],64 AU (inactive)
COC1=C(O)c2cc3oc(C(C)=O)c(O)c3c(O)c2C(=O)C1=O,inhibition,[1],1.87% (inactive)
same,luciferase signal,[2],52 AU (inactive)
CC(=O)O[C@@H]1CC(=O)[C@@]2(C)C(CC(=O)[C@]3(C)C2CC[C@@]2(C)[C@H](c4ccoc4)OC(=O)C4OC423)C1(C)C (stereo partly drawn),inhibition,[1],9.95% (inactive)
same,luciferase signal,[2],24 AU (inactive)
CC1=C[C@@H]2[C@@H](CC1)[C@](C)(O)CC[C@H]2C(C)C,inhibition,[1],9.65% (inactive)
same,luciferase signal,[2],48 AU (inactive)
CC[C@H](CC[C@@H](C)[C@H]1CC[C@H]2[C@@H]3CC=C4C[C@@H](OC(C)=O)CC[C@]4(C)[C@H]3CC[C@]12C)C(C)C,inhibition,[1],9.08% (inactive)
same,luciferase signal,[2],36 AU (inactive)
C=C1C2CCC3(C)C(c4ccoc4)OC(=O)CC13OC1CC(=O)C(C)(C)C(CC(=O)OC)C12C (stereo not drawn),inhibition,[1],-8.25% (inactive)
same,luciferase signal,[2],16 AU (inactive)
CC(C)CCC[C@@H](C)[C@H]1CC[C@H]2[C@@H]3C[C@@H](O)[C@@]4(O)C[C@@H](O)CC[C@]4(C)[C@H]3CC[C@]12C,inhibition,[1],-2.71% (inactive)
same,luciferase signal,[2],88 AU (inactive)
CCOC(=O)CCCCCCCCCCCCC1C=CCC1 (stereo not drawn),inhibition,[3],-0.73%
same,score,[4],-0.7
same,rescue above control,[5],-1.18
same,cytochrome c release ratio,[6],1.01
same,inhibition of aggregation,[7],55.1%
same,glutamate uptake change,[8],-2.82%
same,inclusion score,[9],2
same,aggregation suppression score,[10],0.251
same,inhibition,[1],2.03% (inactive)
same,luciferase signal,[2],116 AU (inactive)
COC(=O)c1c(C)cc(OC)cc1O,inhibition,[1],-8.1% (inactive)
same,luciferase signal,[2],32 AU (inactive)
N[C@@H](CSCSC[C@H](N)C(=O)O)C(=O)O,inhibition,[1],6.1% (inactive)
same,luciferase signal,[2],300 AU (inactive)
NC(=O)c1ccc[n+]([C@@H]2O[C@H](COP(=O)([O-])OP(=O)(O)OC[C@H]3O[C@@H](n4cnc5c(N)ncnc54)[C@H](OP(=O)(O)O)[C@@H]3O)[C@@H](O)[C@H]2O)c1,inhibition,[3],19.9%
same,score,[4],1.08
same,rescue above control,[5],9.74
same,cytochrome c release ratio,[6],0.78
same,inhibition of aggregation,[7],-21.6%
same,glutamate uptake change,[8],16.5%
same,inclusion score,[9],2
same,aggregation suppression score,[10],0.975
same,parasite load remaining,[11],169% (inactive)
same,viability,[11],83.2%
same,inhibition,[1],16.2% (inactive)
same,luciferase signal,[2],32 AU (inactive)
COc1ccc(-c2cc(=O)c3ccccc3o2)cc1OC,inhibition,[1],-3.02% (inactive)
same,luciferase signal,[2],76 AU (inactive)
